About 300 (9.4%) of roughly 3,200 compounds showed activity. Many of the other results were omitted from the sample, so actives are more common in it than they were. Unmarked numbers belong to inactive results.
Tested on: A673/TR/shEF
Test: cell viability (LOESS-normalised, relative to median of negative controls) (log2 ratio); higher = more viable cells (less compound effect), active = hit call of the paper (over 3 MAD below the median)
Settings: treatment time: 72 h
Summary of the method: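 Doxycycline, present or absent from 24 h before compounds, was used to induce EWS-FLI1 shRNA knockdown in A673/TR/shEF Ewing sarcoma cells at 1,500 per well in 384-well plates. Cells then received library compounds at two or more concentrations, or DMSO controls, for three days. Viability was measured by CellTiter-Glo luminescence on an Envision reader, and per-plate LOESS correction, division by the negative-control median and log2 transformation followed.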

[1] = 0.25 µM, library screen: screen1, EWS-FLI1 expression: high (no doxycycline)
[2] = 0.25 µM, library screen: screen1, EWS-FLI1 expression: low (doxycycline-induced shRNA knockdown)
[3] = 2.5 µM, library screen: screen1, EWS-FLI1 expression: high (no doxycycline)
[4] = 2.5 µM, library screen: screen1, EWS-FLI1 expression: low (doxycycline-induced shRNA knockdown)
[5] = 0.103 µM, library screen: screen3, EWS-FLI1 expression: high (no doxycycline)
[6] = 0.103 µM, library screen: screen3, EWS-FLI1 expression: low (doxycycline-induced shRNA knockdown)
[7] = 0.308 µM, library screen: screen3, EWS-FLI1 expression: high (no doxycycline)
[8] = 0.308 µM, library screen: screen3, EWS-FLI1 expression: low (doxycycline-induced shRNA knockdown)
[9] = 0.926 µM, library screen: screen3, EWS-FLI1 expression: high (no doxycycline)
[10] = 0.926 µM, library screen: screen3, EWS-FLI1 expression: low (doxycycline-induced shRNA knockdown)
[11] = 2.8 µM, library screen: screen3, EWS-FLI1 expression: high (no doxycycline)
[12] = 2.8 µM, library screen: screen3, EWS-FLI1 expression: low (doxycycline-induced shRNA knockdown)
[13] = 8.3 µM, library screen: screen3, EWS-FLI1 expression: high (no doxycycline)
[14] = 8.3 µM, library screen: screen3, EWS-FLI1 expression: low (doxycycline-induced shRNA knockdown)
[15] = 25 µM, library screen: screen3, EWS-FLI1 expression: high (no doxycycline)
[16] = 25 µM, library screen: screen3, EWS-FLI1 expression: low (doxycycline-induced shRNA knockdown)

O=C(NC(=S)Nc1ncc(Br)cc1Br)c1cccs1
cell viability (log2) [1]: 0.112
cell viability (log2) [2]: -0.086
cell viability (log2) [3]: 0.132
cell viability (log2) [4]: 0.0575

COc1c(Cl)ccc(Cl)c1C(=O)O
cell viability (log2) [1]: 0.0938
cell viability (log2) [2]: 0.128
cell viability (log2) [3]: 0.0992
cell viability (log2) [4]: 0.17

CC(=O)O[C@H]1CC[C@]2(C)C3=CC(=O)[C@@]4(C)C(C[C@@H]5OC6(OCC(C)CC6Br)[C@@H](C)[C@@H]54)C3CC[C@H]2C1 (some centres undefined)
cell viability (log2) [1]: 0.0329
cell viability (log2) [2]: 0.0911
cell viability (log2) [3]: 0.172
cell viability (log2) [4]: 0.139

CC(C)(C)OC(=O)C(C)(N)c1ccc(Cl)cc1 (centres undefined)
cell viability (log2) (0.25 µM, library screen: screen2, EWS-FLI1 expression: high (no doxycycline)): 0.157
cell viability (log2) (0.25 µM, library screen: screen2, EWS-FLI1 expression: low (doxycycline-induced shRNA knockdown)): 0.0841
cell viability (log2) (2.5 µM, library screen: screen2, EWS-FLI1 expression: high (no doxycycline)): 0.151
cell viability (log2) (2.5 µM, library screen: screen2, EWS-FLI1 expression: low (doxycycline-induced shRNA knockdown)): 0.141

CCN(CCO)CCCOc1ccc2c(Nc3cc(CC(=O)Nc4cccc(F)c4)[nH]n3)ncnc2c1
cell viability (log2) [5]: -0.49 (active)
cell viability (log2) [6]: -0.0648
cell viability (log2) [7]: -0.395 (active)
cell viability (log2) [8]: -0.00388
cell viability (log2) [9]: -0.452 (active)
cell viability (log2) [10]: -0.0458
cell viability (log2) [11]: -0.473 (active)
cell viability (log2) [12]: -0.112 (active)
cell viability (log2) [13]: -0.446 (active)
cell viability (log2) [14]: -0.0257
cell viability (log2) [15]: -0.681 (active)
cell viability (log2) [16]: -0.0482

C#Cc1cccc(Nc2ncnc3cc(OCCOC)c(OCCO)cc23)c1
cell viability (log2) [5]: -0.021
cell viability (log2) [6]: 0.0228
cell viability (log2) [7]: -0.00557
cell viability (log2) [8]: 0.0307
cell viability (log2) [9]: -0.00846
cell viability (log2) [10]: 0.063
cell viability (log2) [11]: 0.0648
cell viability (log2) [12]: 0.0201
cell viability (log2) [13]: -0.0295
cell viability (log2) [14]: 0.0604
cell viability (log2) [15]: -0.0784
cell viability (log2) [16]: -0.0862

O=C(CSc1nc2ccccc2[nH]1)c1ccc(OC(F)F)cc1
cell viability (log2) [1]: 0.0646
cell viability (log2) [2]: 0.0338
cell viability (log2) [3]: 0.169
cell viability (log2) [4]: -0.104

CN1CCN(CC(=O)N2c3ccccc3Sc3ccccc32)CC1
cell viability (log2) [1]: 0.172
cell viability (log2) [2]: 0.134
cell viability (log2) [3]: 0.173
cell viability (log2) [4]: 0.343

CNC(=O)c1c(F)cccc1Nc1nc(Nc2cc3c(cc2OC)CCN3C(=O)CN(C)C)nc2[nH]ccc12
cell viability (log2) [5]: -0.00474
cell viability (log2) [6]: 0.0229
cell viability (log2) [7]: -0.215 (active)
cell viability (log2) [8]: -0.0133
cell viability (log2) [9]: -0.468 (active)
cell viability (log2) [10]: -0.047
cell viability (log2) [11]: -0.729 (active)
cell viability (log2) [12]: -0.119 (active)
cell viability (log2) [13]: -0.785 (active)
cell viability (log2) [14]: -0.103 (active)
cell viability (log2) [15]: -1.04 (active)
cell viability (log2) [16]: -0.185 (active)

CCOC(=O)C1=C(C)N=C2SC(C)C(=O)N2C1c1ccc(OC)cc1 (centres undefined)
cell viability (log2) [1]: 0.148
cell viability (log2) [2]: 0.0319
cell viability (log2) [3]: 0.107
cell viability (log2) [4]: 0.0438

— the supplement of paper PMC6089552
